Two molecules from ChEMBL document CHEMBL2218924, “A broad activity screen in support of a chemogenomic map for kinase signalling research and drug discovery” (Biochem J, 2013) can be followed below.

SMILES strings stand for the structures.

Test [1] concerns the target T1, Serine/threonine-protein kinase 17A (Homo sapiens) (UniProt Q9UEE5).
T1 sequence (whole entry): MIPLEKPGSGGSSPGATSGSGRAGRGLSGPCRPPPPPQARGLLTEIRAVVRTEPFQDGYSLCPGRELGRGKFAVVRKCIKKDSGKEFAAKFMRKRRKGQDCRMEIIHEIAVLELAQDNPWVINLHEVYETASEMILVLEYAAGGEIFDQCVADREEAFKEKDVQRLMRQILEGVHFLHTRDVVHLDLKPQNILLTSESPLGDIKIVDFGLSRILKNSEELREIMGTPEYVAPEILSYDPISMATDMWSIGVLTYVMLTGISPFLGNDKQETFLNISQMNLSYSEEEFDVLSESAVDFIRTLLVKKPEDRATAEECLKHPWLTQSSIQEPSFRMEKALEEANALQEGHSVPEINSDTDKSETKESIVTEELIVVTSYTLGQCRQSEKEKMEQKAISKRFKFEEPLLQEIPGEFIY
The note with it: at 10 µM.

Test [2] addresses T2, Dual specificity tyrosine-phosphorylation-regulated kinase 2 (Homo sapiens) (UniProt Q92630).
T2 sequence (whole entry): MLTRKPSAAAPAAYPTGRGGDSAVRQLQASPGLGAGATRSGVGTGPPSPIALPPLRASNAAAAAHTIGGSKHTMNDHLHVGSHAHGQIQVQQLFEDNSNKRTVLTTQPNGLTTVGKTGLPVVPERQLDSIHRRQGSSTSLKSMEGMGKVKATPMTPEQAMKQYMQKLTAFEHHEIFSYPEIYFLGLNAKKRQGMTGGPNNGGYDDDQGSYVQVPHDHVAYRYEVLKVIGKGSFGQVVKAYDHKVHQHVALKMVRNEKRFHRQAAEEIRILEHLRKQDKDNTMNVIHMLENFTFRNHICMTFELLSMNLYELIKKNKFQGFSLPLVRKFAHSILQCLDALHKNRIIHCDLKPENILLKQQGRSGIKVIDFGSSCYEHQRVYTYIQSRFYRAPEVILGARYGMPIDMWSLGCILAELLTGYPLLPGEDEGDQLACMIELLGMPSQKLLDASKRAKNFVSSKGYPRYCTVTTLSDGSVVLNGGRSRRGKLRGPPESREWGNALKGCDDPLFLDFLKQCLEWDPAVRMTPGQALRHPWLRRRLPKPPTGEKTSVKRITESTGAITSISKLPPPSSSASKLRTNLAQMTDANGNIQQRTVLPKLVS
The settings on record: at 1 µM.

For test [3], the target named is T2, Dual specificity tyrosine-phosphorylation-regulated kinase 2 (Homo sapiens). The note with it: at 10 µM.
Test [4] concerns the target T3, Ephrin type-A receptor 1 (Homo sapiens) (UniProt P21709).
T3 sequence (whole entry): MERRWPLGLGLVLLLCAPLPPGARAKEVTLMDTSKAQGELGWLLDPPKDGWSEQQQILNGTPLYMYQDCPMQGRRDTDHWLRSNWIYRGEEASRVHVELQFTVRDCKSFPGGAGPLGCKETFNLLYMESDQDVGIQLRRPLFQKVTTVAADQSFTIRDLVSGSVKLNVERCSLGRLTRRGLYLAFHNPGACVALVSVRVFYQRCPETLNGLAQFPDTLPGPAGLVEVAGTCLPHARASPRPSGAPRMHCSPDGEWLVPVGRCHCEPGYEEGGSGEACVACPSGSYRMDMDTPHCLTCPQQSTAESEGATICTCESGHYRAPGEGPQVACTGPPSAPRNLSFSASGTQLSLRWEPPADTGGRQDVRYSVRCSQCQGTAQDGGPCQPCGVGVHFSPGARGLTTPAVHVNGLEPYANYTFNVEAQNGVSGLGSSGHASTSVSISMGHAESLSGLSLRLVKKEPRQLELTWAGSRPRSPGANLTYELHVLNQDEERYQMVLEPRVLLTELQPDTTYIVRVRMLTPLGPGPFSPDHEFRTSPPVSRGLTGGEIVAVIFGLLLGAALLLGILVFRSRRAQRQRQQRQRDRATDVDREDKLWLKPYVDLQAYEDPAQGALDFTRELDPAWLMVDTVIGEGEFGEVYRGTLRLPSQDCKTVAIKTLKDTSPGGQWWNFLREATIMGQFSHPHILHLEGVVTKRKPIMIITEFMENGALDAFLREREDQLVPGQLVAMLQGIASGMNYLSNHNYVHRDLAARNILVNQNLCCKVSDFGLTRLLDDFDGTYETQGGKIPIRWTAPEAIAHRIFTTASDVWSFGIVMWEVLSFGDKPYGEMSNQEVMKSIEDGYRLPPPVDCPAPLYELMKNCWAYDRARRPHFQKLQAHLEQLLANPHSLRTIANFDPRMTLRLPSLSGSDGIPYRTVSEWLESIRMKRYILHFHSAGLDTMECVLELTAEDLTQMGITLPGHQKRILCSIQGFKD
The note with it: at 1 µM.

The target in test [5] is T3, Ephrin type-A receptor 1 (Homo sapiens). The settings on record: at 10 µM.
The target in test [6] is Ephrin type-A receptor 2 (Homo sapiens) (UniProt P29317). The note with it: at 1 µM.
For test [7] the target is unchanged. The settings on record: at 10 µM.
Test [8] has as its target T4, Ephrin type-A receptor 3 (Homo sapiens) (UniProt P29320).
T4 sequence (whole entry): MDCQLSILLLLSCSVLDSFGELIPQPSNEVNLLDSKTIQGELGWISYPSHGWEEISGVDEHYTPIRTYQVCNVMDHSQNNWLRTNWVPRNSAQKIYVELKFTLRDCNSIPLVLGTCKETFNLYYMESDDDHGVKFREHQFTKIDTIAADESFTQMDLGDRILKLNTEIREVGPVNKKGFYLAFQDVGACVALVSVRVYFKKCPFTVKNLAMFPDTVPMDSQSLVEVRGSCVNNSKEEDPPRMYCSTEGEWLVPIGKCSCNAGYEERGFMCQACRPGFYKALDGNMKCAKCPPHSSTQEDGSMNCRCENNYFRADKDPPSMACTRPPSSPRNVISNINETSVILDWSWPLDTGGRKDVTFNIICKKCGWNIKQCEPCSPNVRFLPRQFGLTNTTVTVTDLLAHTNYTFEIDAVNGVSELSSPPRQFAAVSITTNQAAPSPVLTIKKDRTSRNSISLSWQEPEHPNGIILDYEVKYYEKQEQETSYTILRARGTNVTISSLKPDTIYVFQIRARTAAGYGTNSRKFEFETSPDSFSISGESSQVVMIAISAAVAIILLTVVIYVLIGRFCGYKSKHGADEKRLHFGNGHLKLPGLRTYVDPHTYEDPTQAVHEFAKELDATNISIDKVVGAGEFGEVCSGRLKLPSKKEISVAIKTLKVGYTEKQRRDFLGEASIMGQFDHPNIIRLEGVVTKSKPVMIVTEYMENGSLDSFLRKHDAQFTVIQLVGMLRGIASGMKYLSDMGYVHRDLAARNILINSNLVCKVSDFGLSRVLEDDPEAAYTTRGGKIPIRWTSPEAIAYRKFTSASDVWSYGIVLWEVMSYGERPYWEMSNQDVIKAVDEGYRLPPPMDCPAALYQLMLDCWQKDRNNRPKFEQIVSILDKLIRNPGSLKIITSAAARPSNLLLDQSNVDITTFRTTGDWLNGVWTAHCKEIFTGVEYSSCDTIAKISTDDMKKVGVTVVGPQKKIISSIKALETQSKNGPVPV
The settings on record: at 1 µM.

Test [9] addresses T4, Ephrin type-A receptor 3 (Homo sapiens). The note with it: at 10 µM.
The target of test [10] is Ephrin type-A receptor 4 (Homo sapiens) (UniProt P54764). The note with it: at 1 µM.
Test [11] has the same target. The note with it: at 10 µM.
The target in test [12] is Ephrin type-A receptor 5 (Homo sapiens) (UniProt P54756). The settings on record: at 1 µM.
The target is the same in test [13]. The note with it: at 10 µM.
In test [14] the target is Ephrin type-A receptor 7 (Homo sapiens) (UniProt Q15375). The settings on record: at 1 µM.
Test [15] has the same target. The note with it: at 10 µM.
Test [16] has as its target T5, Ephrin type-A receptor 8 (Homo sapiens) (UniProt P29322).
T5 sequence (whole entry): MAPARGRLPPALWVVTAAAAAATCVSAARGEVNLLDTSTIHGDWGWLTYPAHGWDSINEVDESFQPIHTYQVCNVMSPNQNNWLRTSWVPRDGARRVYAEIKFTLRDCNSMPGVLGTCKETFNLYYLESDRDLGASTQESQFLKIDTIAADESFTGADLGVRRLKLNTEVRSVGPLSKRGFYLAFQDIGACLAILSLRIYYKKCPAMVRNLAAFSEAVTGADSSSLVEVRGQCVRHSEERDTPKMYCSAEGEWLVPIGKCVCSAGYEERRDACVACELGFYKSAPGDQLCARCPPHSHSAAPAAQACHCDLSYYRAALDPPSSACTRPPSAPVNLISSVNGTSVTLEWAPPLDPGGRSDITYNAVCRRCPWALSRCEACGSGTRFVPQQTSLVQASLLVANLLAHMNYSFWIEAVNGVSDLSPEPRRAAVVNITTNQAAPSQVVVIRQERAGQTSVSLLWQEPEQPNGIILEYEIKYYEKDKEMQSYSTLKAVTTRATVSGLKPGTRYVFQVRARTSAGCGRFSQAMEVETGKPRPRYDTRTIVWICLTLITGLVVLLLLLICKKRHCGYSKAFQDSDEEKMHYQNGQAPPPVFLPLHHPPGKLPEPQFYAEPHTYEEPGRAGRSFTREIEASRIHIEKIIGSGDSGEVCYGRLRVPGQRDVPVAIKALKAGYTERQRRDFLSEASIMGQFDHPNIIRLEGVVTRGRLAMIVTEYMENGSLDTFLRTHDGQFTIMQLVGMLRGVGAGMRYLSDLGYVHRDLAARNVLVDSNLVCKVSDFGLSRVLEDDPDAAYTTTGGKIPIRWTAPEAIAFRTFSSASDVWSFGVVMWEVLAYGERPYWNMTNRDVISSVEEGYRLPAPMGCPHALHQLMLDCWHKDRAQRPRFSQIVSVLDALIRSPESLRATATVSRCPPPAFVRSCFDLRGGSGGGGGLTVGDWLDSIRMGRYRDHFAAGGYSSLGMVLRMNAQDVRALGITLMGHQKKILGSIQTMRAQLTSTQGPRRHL
The settings on record: at 1 µM.

The target of test [17] is T5, Ephrin type-A receptor 8 (Homo sapiens). The settings on record: at 10 µM.
The target in test [18] is T6, Ephrin type-B receptor 1 (Homo sapiens) (UniProt P54762).
T6 sequence (whole entry): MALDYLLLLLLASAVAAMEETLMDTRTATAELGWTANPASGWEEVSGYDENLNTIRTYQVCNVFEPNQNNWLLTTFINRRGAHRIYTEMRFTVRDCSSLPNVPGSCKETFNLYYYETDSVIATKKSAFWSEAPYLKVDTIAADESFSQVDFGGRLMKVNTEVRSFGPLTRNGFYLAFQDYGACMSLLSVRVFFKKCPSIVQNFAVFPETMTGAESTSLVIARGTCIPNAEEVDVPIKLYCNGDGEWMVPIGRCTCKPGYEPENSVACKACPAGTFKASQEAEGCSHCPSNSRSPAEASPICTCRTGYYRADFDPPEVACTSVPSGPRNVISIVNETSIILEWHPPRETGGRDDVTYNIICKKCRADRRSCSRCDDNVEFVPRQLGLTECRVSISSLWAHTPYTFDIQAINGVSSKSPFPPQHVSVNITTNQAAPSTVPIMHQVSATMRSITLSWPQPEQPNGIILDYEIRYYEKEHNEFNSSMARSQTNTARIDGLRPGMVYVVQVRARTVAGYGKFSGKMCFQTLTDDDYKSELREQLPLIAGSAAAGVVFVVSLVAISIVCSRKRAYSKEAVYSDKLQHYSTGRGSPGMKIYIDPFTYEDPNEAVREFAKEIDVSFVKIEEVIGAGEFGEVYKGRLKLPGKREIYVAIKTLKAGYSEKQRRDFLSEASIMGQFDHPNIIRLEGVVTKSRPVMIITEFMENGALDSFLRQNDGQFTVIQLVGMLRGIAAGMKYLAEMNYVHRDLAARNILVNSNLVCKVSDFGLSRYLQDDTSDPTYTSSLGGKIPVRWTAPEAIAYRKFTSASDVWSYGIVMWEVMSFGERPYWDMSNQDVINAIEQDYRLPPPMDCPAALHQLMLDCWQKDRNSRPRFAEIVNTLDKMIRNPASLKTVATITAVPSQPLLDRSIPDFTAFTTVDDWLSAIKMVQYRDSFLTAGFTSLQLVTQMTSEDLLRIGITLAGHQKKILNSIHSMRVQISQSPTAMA
The settings on record: at 1 µM.

Sequence of Ephrin type-A receptor 4 (Homo sapiens) (P54764 whole entry): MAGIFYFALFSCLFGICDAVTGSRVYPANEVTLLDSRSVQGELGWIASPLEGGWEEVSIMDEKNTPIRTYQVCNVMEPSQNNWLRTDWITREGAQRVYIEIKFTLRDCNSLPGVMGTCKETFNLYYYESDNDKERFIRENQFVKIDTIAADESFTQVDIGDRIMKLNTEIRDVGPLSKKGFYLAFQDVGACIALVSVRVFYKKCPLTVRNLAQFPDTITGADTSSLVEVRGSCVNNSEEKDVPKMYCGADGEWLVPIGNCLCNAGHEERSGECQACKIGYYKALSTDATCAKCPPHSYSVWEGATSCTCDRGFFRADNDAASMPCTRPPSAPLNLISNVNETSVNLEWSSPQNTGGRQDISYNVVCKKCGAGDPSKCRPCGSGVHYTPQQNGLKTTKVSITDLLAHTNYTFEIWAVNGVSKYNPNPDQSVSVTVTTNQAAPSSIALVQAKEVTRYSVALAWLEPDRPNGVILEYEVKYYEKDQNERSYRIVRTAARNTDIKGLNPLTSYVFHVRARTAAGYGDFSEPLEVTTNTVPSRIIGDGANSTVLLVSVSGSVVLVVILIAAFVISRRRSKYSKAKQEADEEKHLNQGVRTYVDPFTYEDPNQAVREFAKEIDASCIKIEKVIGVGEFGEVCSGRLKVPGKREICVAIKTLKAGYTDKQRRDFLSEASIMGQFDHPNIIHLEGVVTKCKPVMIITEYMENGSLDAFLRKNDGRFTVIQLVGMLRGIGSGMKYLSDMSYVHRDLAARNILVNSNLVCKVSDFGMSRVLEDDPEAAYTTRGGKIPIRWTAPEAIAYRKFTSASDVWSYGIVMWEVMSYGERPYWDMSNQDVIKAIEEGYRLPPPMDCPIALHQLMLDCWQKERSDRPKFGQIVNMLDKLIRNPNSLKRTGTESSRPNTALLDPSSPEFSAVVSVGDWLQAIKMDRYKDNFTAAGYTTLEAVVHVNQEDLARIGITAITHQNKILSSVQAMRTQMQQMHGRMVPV
Sequence of Ephrin type-A receptor 5 (Homo sapiens) (P54756 whole entry): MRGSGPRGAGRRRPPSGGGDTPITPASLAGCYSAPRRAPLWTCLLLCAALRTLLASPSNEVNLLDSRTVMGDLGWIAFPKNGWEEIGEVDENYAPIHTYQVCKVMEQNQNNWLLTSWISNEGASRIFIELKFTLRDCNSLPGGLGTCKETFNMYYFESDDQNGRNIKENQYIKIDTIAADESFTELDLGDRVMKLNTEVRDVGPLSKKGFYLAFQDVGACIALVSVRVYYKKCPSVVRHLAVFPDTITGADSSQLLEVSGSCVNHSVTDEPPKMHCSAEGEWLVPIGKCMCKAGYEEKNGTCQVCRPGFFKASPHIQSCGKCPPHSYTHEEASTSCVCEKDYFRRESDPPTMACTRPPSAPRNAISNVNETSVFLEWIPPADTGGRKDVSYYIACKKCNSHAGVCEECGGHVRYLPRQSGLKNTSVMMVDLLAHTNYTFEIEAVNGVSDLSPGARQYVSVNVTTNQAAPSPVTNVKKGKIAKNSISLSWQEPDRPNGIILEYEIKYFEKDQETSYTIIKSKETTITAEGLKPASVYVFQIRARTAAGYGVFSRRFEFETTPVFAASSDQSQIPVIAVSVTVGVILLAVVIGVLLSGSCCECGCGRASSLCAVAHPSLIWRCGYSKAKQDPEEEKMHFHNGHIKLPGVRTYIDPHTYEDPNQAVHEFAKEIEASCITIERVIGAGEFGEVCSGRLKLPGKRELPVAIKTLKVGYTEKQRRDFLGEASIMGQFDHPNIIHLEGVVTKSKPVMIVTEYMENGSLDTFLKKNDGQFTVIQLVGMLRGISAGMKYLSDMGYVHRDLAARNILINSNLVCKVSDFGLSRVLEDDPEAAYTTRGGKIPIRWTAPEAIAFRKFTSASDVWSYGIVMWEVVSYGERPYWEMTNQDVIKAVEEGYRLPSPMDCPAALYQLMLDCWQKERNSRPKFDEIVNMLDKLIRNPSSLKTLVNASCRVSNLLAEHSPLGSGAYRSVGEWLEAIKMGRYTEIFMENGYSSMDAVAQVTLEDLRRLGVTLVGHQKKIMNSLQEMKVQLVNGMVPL
Sequence of Ephrin type-A receptor 7 (Homo sapiens) (Q15375 28-998 limits assumed): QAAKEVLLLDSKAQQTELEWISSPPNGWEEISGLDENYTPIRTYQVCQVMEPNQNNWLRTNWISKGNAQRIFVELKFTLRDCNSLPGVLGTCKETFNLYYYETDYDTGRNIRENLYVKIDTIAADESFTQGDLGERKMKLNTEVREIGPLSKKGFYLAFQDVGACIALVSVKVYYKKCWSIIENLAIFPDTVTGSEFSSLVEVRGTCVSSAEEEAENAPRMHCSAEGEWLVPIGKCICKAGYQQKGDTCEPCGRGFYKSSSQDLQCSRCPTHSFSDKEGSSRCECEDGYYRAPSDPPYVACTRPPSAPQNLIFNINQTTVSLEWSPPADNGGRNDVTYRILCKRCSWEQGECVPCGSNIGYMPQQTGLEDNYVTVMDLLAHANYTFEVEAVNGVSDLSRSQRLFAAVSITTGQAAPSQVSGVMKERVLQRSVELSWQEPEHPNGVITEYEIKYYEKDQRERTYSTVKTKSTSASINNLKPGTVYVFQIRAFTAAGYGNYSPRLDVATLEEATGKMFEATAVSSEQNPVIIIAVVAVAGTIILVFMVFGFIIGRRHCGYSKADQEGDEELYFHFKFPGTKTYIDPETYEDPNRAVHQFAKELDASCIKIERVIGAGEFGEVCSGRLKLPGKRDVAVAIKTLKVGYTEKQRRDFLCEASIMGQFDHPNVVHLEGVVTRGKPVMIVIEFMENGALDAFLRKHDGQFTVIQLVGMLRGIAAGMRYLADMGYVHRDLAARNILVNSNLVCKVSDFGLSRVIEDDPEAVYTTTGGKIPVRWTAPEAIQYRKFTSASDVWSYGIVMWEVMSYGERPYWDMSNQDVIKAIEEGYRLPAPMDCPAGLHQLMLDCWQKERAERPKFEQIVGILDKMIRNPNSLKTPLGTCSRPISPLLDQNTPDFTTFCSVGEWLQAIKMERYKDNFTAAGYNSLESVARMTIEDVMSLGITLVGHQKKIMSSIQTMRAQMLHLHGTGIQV
Sequence of Ephrin type-A receptor 2 (Homo sapiens) (P29317 whole entry): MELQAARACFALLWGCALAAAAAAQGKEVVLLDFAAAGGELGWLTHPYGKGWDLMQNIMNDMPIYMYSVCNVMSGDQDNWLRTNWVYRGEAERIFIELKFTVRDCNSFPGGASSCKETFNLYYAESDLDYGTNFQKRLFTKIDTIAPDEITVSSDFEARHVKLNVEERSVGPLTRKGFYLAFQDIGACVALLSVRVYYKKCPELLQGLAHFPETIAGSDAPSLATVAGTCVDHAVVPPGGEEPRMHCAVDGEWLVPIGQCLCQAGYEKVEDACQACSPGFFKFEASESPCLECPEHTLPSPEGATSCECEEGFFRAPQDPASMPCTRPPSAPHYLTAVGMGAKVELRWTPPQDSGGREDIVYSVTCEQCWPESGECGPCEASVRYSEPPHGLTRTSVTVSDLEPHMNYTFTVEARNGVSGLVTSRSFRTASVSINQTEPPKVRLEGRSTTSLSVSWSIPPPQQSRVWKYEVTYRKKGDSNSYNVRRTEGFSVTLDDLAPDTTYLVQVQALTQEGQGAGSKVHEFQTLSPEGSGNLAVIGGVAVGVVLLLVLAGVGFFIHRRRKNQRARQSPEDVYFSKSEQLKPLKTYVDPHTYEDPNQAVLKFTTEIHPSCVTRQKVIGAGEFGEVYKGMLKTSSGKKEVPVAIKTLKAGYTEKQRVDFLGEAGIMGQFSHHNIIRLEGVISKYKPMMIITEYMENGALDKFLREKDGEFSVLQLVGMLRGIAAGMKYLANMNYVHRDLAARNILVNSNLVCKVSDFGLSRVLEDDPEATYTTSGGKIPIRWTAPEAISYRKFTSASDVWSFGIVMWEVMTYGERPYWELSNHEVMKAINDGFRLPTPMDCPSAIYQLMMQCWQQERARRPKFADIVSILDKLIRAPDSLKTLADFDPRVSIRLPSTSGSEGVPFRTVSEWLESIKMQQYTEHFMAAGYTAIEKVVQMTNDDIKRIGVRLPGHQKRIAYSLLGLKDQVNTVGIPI

For orientation: residual activity means the signal under treatment as a percentage of the control signal. As to `CO[C@H]1C[C@@H]2CC[C@@H](C)[C@@](O)(O2)C(=O)C(=O)N2CCCC[C@H]2C(=O)O[C@H]([C@H](C)C[C@@H]2CC[C@@H](O)[C@H](OC)C2)CC(=O)[C@H](C)/C=C(\C)[C@@H](O)[C@@H](OC)C(=O)[C@H](C)C[C@H](C)/C=C/C=C/C=C/1C`, the residual activity in test [1] is 149%; in test [2], 99%; in [3], 101%; in [4], 84%; in [5] it was 65%; in [6], 110%. Besides, the residual activity in test [7] was found to be 120%; in test [8], 103%; in test [9], 129%; in test [10] it was 104%; in [11] it was 100%; in test [12], 112%. Moreover, the residual activity came out at 116% in test [13]; 100% in test [14]; 92% in test [15]; 96% in test [16]; 119% in test [17]; 101% in test [18].

As to `O=C1c2ccccc2-[n+]2ccc3c([nH]c4ccccc43)c21`, the residual activity was determined as 114% in test [1]; 99% in [2]; 92% in test [3]; 78% in test [4]; 91% in test [5]; 89% in test [6]. For the same molecule, the residual activity in test [7] was 101%; in [8], 89%; in test [9], 81%; in [10] it was 103%; in [11] it was 104%; in [12], 116%. In addition, the residual activity in test [13] was 102%; in test [14], 85%; in [15] it was 79%; in test [16], 89%; in test [17] it was 85%; in [18], 85%.
